“And” between values parts separate entries of the source, which are not always exact repeats. Equal entries are not always repeated. Records with an inconclusive call do not appear. The source made the active and inactive calls. Calls come from the whole dose curve.
% is set by controls: 0 for no effect and ±100 for the full control effect; potency is the fitted concentration of half-maximal effect.

This assay is described as follows: Nuclear factor erythroid 2-related factor 2/antioxidant responsive element (Nrf2/ARE) small molecule agonists: luciferase reporter gene qHTS assay in human keratinocytes (AID 1919969). Note: nearly all actives have a fitted effect of over 35% in size. To be noted: KeratinoSens HaCaT ARE-luciferase, luminescence, 24 h; series mostly up to 92.4 µM; activity, positive = activation: at the top concentration. An excerpt: National Center for Advancing Translational Sciences [NCATS]
Division of Preclinical Innovation [DPI]
U.S. Environmental Protection Agency [EPA]
National Institutes of Environmental Health Sciences [NIEHS]
National Toxicology Program [NTP]
U.S. Food and Drug Administration [FDA]
Oxidative stress has been implicated in the pathogenesis of a variety of diseases ranging from cancer to neurodegeneration. The antioxidant response element (ARE) signaling pathway plays an important role in the amelioration of oxidative stress. The KeratinoSens (Givaudan, Switzerland) is an in vitro test method which quantifies luciferase induction as a measure of activation of Keap1-Nrf2-antioxidationt/electrophile response element (ARE) dependant pathway in HaCaT human keratinocytes stably transfected with a selectable plasmid. The KeratinoSens assay is a cell-based assay with a reporter cell line to detect potential skin sensitizers by their ability to induce the Nrf2/ARE-response. The activation of the report gene under culture conditions can be detected by ONE-Glo Luciferase Assay System (Promega, Madison, WI). This cell line has been used to screen the Tox21 10K compound library to identify agonists that induce oxidative stress. The cytotoxicity of the Tox21 compound library against the KS-ARE cell line was tested in parallel by measuring the cell viability using CellTiter- Fluor assay system (Promega, Madison, WI) in the same wells.
HaCaT derived cell line KeratinoSens were dispensed at 1,500 cells/5uL/well in 1536-well white wall/solid bottom plates using a Multidrop Combi (ThermoFisher Scientific, Waltham, MA) dispenser. After the assay plates were incubated at 37 C/5% CO2 for 5 h, 23 nL of compounds dissolved in DMSO, positive controls or DMSO only was transferred to the assay plate by a pintool workstation (Kalypsys, San Diego, CA). The plates were incubated at 37 C/5% CO2 for 23 h, followed by addition of 1uL/well of CellTiter-Fluor reagent into the assay plates using a Flying Reagent Dispenser (Aurora Discovery, San Diego, CA) for cell viability readout that measures cytotoxicity. After 1 h incubation at 37 C/5% CO2 the fluorescence intensity was measured using a ViewLux (PerkinElmer, Shelton, CT) plate reader. Then 4uL/well of One-Glo were added using a Flying Reagent Dispenser. After the plates were incubated at room temperature for 30 min, the luminescence intensity in the assay plates was measured using ViewLux plate reader.
Consider `N#CCC(=O)O`, for which the “activity, positive = activation” value was 0.677% (inactive).
On the same count and under the same terms, then `CCNc1nc(N)nc(Cl)n1`, with -1.94% (inactive); and `CC(C)CCOCCC(C)C`, with 5.92% (inactive).
Consider `Nc1ccc2cc3ccccc3cc2c1`, for which the Potency result is “inactive”.
As for `COCCOCCOCCOCCOC`, the “activity, positive = activation” value is 5.34% (inactive).
On to `C=C(C)[C@@H]1CCC2=CCC[C@@H](C)[C@]2(C)C1`, for which the “activity, positive = activation” value was 15.2% (inactive).
On the same count and under the same terms, then `C1CSCCS1`, with 19% (inactive); and `CCC(C)SSC(C)CC` (stereo not given), with -2.01% (inactive); and `CCCCCCCCO[C@@H]1O[C@H](CO)[C@@H](O)[C@H](O)[C@H]1O`, with -23.9% (inactive).
Still for that read-out and setting: the same measure for `CCCCCCCCSCC`: 1.48% (inactive).
Still for that read-out and setting: then `Cc1ccc(C2OC[C@@H]3OC(c4ccc(C)cc4)O[C@H]([C@H](O)CO)[C@@H]3O2)cc1` (stereo not given in full), with 2.46% (inactive); and `NC(=O)c1ncn([C@@H]2O[C@H](CO)[C@@H](O)[C@H]2O)c1O`, with 7.52% [at 42.5 µM] (inactive).
`O=S(=O)(O)c1ccccc1O`: the “activity, positive = activation” value is 1.06% (inactive).
For `CC(C)(C)CC(C)(C)c1ccc(O)c(-n2nc3ccccc3n2)c1`, the “activity, positive = activation” value is 8.94% (inactive).
Still for that read-out and setting: the same measure for `CCCCCCCCCOCC1CO1` (stereo not given): 10.7% (inactive); for `CCCc1ccc(N)cc1`: -1.62% (inactive).
Same read-out and setting: then `CC(=O)S[C@H](C(=O)N[C@H]1Cc2ccccc2[C@H]2CCC[C@@H](C(=O)O)N2C1=O)C(C)C`, with -8.55% (inactive); and `[Cl][Dy]([Cl])[Cl]`, with -5.82% (inactive).
Consider `CC1=CC(=O)c2ccccc2C1=O`, for which the Potency was 13.3 µM (active).
Take `O=C[C@H](O)[C@@H](O)[C@H](O)[C@H](O)CO`: the “activity, positive = activation” value was -1.57% (inactive).
Consider `CC(=O)OCC(=O)[C@@]1(O)CC[C@H]2[C@@H]3CCC4=CC(=O)C=C[C@]4(C)[C@H]3[C@@H](O)C[C@@]21C`, for which the “activity, positive = activation” value was -10.2% [at 42.5 µM] (inactive).
With `C=CCOC(=O)CCCCCCCC`, the “activity, positive = activation” value is -6.35% (inactive).
On the same count and under the same terms, the same measure for `Cc1cccc(S(=O)(=O)O)c1C`: 0.064% (inactive); for `Cc1ccc(C(=O)O)cc1`: -8.83% (inactive); for `CCCSSCCC`: 2.75% (inactive).
In the case of `Cc1cc(C)cc(OCC2CNC(=O)O2)c1` (stereo not given), the “activity, positive = activation” value was 2% [at 42.5 µM] (inactive).
Same read-out and setting: then `Clc1ccc2c(Cl)ccnc2c1`, with -0.724% (inactive); and `CC(CO)c1ccccc1` (stereo not given), with -0.155% (inactive).
The same measure, in the same setting: then `c1ccc2ncccc2c1`, with 1.07% (inactive); and `CCSC(=O)N(CC)CC`, with -15.2% (inactive); and `CCOC(=O)CCC(C)=O`, with -10.5% (inactive).
Consider `C=C(CC)C(=O)c1ccc(OCC(=O)O)c(Cl)c1Cl`, for which the Potency is 24.2 µM (active) and 29.8 µM (active).
With `CCO[Si](OCC)(OCC)c1ccccc1`, the “activity, positive = activation” value was 2.17% (inactive).
Same read-out and setting: then `COCC(O)CO` (stereo not given), with 0.506% (inactive); and `CCCCCCCCCCC`, with 0.85% (inactive).
With `CSc1ccc2c(c1)N(CCC1CCCCN1C)c1ccccc1S2` (stereo not given), the Potency result was “inactive”.
Turning to `NC(=O)c1ccc(N)cc1`, the “activity, positive = activation” value was -15.3% (inactive).
For `C/C=C/C(=O)O`, the Potency result was “inactive”.
In the case of `O=C1CC(c2ccc(Cl)cc2)CC(=O)N1`, the “activity, positive = activation” value is -0.234% [at 42.5 µM] (inactive).
Same read-out and setting: the same measure for `CC(=O)OCC(=O)Nc1cc(C#N)cc(NC(=O)COC(C)=O)c1Cl`: -1.29% [at 42.5 µM] (inactive).

(Values after PubChem BioAssay (Tox21).)
